This is a sample that favours compounds with a hit; in the whole collection about 4.5% have one here.
tim10-1 inh – growth inhibitors of tim10-1 mutant yeast, primary screen, luminescence, uHTS | S. cerevisiae tim10-1 ts strain growth, BacTiter-Glo, 24 h | AID 463190, 2010 | 330,000 compounds, 2.2% hits | inhibition, % at 20 µM;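 active = inhibition of at least 40%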;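 also: mutant grown at 25 °C; 0% = DMSO wells with yeast and 100% = wells holding no yeast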
PfHsp90 yeast 2 – growth inhibition of PfHsp90-expressing yeast, primary screen, antimalarial PfHsp90 inhibitor project, S. cerevisiae, BacTiter-Glo luminescence, single point, set 2. BacTiter-Glo ATP, 48 h; yeast lacking PDR1 and PDR3 efflux regulators. inhibition, % at 9.4 µM. 310,000 compounds, 0.32% hits;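 active = every replicate shows inhibition above about 80%, whatever the replicate mean, limit read from the data; inconclusive = mean inhibition reaches the set limit but some replicate falls short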;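 also: 0% = DMSO neutral controls and 100% = 20 µM radicicol positive controls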
tim23-1 inh – growth inhibitors of tim23-1 mutant yeast, primary screen, luminescence, uHTS; 330,000 compounds, 1.3% hits; S. cerevisiae tim23-1 growth, BacTiter-Glo luminescence, 24 h; inhibition, % at 20 µM;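 active = growth inhibition of the mutant yeast at or above 50%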;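 also: temperature-sensitive mutant grown at 25 °C; plate controls were DMSO-treated mutant yeast for no effect and medium wells lacking yeast for full effect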
SKKanGAS inh – S. pyogenes SKKanGAS growth inhibitors in kanamycin, primary screen, streptokinase expression inhibitor project, SKKanGAS strain, BacTiter-Glo luminescence; 6 h; inhibition, % at 7.5 µM; 300,000 compounds, 1.3% hits;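 active = mean replicate score, as percent of positive control median, at least 50; inconclusive = mean below 50 but one replicate at or above 50; inactive = mean and every replicate below 50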;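 also: strain carries kanamycin resistance gene driven by streptokinase promoter and grows in 40 µg/ml kanamycin; loss of luminescence reflects streptokinase promoter inhibition or plain growth inhibition; 0% = median of DMSO wells and 100% = positive control at its reference dose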
NALP3 yeast inh – NALP3 inflammasome inhibitors in reconstituted yeast, primary screen, luminescence, uHTS | Yeast reconstituted NLRP3/ASC/caspase-1, beta-gal luminescence, 24 h | inhibition, % at 10 µM | 330,000 compounds, 0.39% hits | AID 2825, 2010;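 active = inhibition of 50% or more; inactive = inhibition below 50%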;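 also: plate controls were induced DMSO wells for no effect and uninduced yeast grown without galactose for full effect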
TIM10 inh – growth inhibitors of isogenic TIM10 control yeast, primary screen, counter-screen for tim10-1 yeast inhibitor project, luminescence, uHTS; S. cerevisiae TIM10 strain growth, BacTiter-Glo luminescence, 24 h; inhibition, % at 10 µM; 330,000 compounds, 1.4% hits; AID 463195, 2010;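 active = inhibition of 40% or more at the single tested concentration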;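 also: wild-type TIM10 isogenic control strain grown at permissive 25 °C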
Numbers without * were called inactive; ? = inconclusive; . = not tested or not shown; + = active, no number.

SMILES | tim10-1 inh | PfHsp90 yeast 2 | tim23-1 inh | SKKanGAS inh | NALP3 yeast inh | TIM10 inh
CCOc1ccccc1OCC(=O)Nc1nc2ccccc2[nH]1 | -9.3 | 4.4 | 29.6 | 5.3 | 22.4 | 7.7
CC1=C(C(=O)O)N2C(=O)C(NC(=O)c3c(F)cccc3F)C2SC1 (stereo not given) | 6.3 | -50.0 | 0.7 | . | 17.3 | -5.1
O=C(N/N=C/c1cc(Br)ccc1O)c1ccncc1 | 2.8 | 14.6 | 42.9 | 104.1* | 18.7 | 6.8
O=C(Nc1nnc(SCc2ccccc2Cl)s1)C1COc2ccccc2O1 (stereo not given) | 36.0 | -19.7 | 38.1 | 68.7* | 17.5 | 31.6
O=C(O)CN1C(=O)/C(=C\c2cc(Br)ccc2OCc2ccccc2Cl)SC1=S | 16.7 | -1.2 | 33.4 | 94.6* | 6.2 | 24.7
COc1ccc2nc(Nc3nc4cc5c(cc4s3)OCO5)sc2c1 | 10.8 | -5.9 | 34.9 | 84.2* | 16.9 | 14.2
c1ccc(-c2nc(NCc3ccco3)c3ccccc3n2)nc1 | 31.4 | -40.9 | 3.0 | 95.5* | 21.4 | 19.3
Cc1noc(NS(=O)(=O)c2ccc(NC(=O)c3oc4ccc(Cl)cc4c3C)cc2)c1C | 12.4 | -6.0 | 4.8 | 63.5* | 1.3 | 5.8
CN(C)S(=O)(=O)c1ccc(N2CCCC2)c(C(=O)Nc2ccccc2Br)c1 | 1.8 | . | -5.1 | -5.6 | 10.5 | -1.4
Cc1ccc(C(=O)O)cc1NC(=O)C1CCN(S(=O)(=O)c2ccc3c(c2)OCCO3)CC1 | -10.6 | 12.0 | -1.1 | . | 18.6 | -5.6
CCc1cc2c(COC(=O)c3cccc(NS(C)(=O)=O)c3)cc(=O)oc2cc1O | -24.5 | -9.4 | -7.9 | 49.6* | 16.2 | 1.8
COc1ccc(NC(=O)C2C(c3ccccc3)C2(Cl)Cl)cc1 (stereo not given) | 2.1 | -4.2 | 17.5 | 6.6 | 19.5 | 18.1
C/C(=N\NC(=O)c1ccccc1)c1ccccc1F | 8.6 | . | 8.2 | -1.5 | 16.6 | 2.1
CC(=O)C(Sc1nnnn1-c1ccc(O)cc1)c1ccccc1 (stereo not given) | 12.8 | -53.7 | 0.2 | 3.4 | -8.5 | -0.6
CCc1ccc(NC2=NCC(c3ccccc3)S2)cc1 (stereo not given) | 25.1 | . | 30.6 | 94.0* | 24.0 | 35.4
O=C(c1ccccc1)c1ccc(OCC(O)CNCc2ccc(F)cc2)cc1 (stereo not given) | . | 43.5 | . | -5.1 | . | .
Cc1cc(/C=C2\SC(=Nc3ccc(F)cc3)NC2=O)c(C)n1-c1ccc(S(N)(=O)=O)cc1 | 6.8 | -12.3 | 17.6 | 61.4* | 3.3 | -7.6
Cc1csc(=O)n1CCC(=O)OC(C)C(=O)NCc1ccccc1 (stereo not given) | 1.0 | -25.9 | 11.2 | . | 13.2 | -11.0
COc1ccc(-c2cc(CCC(=O)N3CCN(c4cc(C)ccc4C)CC3)on2)cc1 | 28.1 | 4.4 | 38.8 | . | . | 7.5
N=C1S/C(=C\c2ccc(-c3cccc(Cl)c3)o2)C(=O)N1c1nccs1 | . | -55.7 | . | 131.0* | . | .
O=C(Nc1nnc(-c2ccco2)o1)c1ccc2ccccc2c1 | 29.8 | -18.0 | 4.6 | 91.8* | 13.2 | 29.3
Cc1cccc(/C(N)=N/OC(=O)Cc2cccs2)c1 | 19.2 | 18.0 | 22.0 | 14.6 | -2.2 | 4.0
CC(C)N1CCN(c2ccc(OCC3COC(Cn4cncn4)(c4ccc(Cl)cc4Cl)O3)cc2)CC1 (stereo not given) | . | 113.1* | . | . | . | .
CC(=O)Oc1ccc(C2=NN(c3ccccc3)C(c3ccccc3)C2)cc1 (stereo not given) | 18.7 | -19.0 | 13.5 | 64.6* | 17.3 | 21.3
CCN1CCN(C(c2ccc(C(F)(F)F)cc2)c2ccc3cccnc3c2O)CC1 (stereo not given) | 28.0 | 120.5* | 48.8 | 99.8* | 43.9 | -53.9
SMILES | tim10-1 inh | PfHsp90 yeast 2 | tim23-1 inh | SKKanGAS inh | NALP3 yeast inh | TIM10 inh
CCc1cc2c(COC(=O)c3cc(S(=O)(=O)N4CCOCC4)ccc3F)cc(=O)oc2cc1O | 12.7 | -22.5 | 11.8 | . | 18.1 | 8.4
CCCC(=O)NC1=C(Cl)C(=O)c2ccccc2C1=O | . | 146.2* | . | . | . | .
Cc1c(-c2cccc(Cl)c2)nc2ccccc2c1C(=O)OC/C(O)=C(\C#N)c1nc2ccccc2[nH]1 | 14.1 | -1.5 | 6.8 | 57.6* | -1.9 | -4.7
Oc1ccc(Br)cc1-c1cc(-c2ccc(Cl)cc2)n[nH]1 | 36.2 | 10.9 | 15.2 | 26.8 | 20.6 | 16.0
Oc1ccccc1-c1nc(NCc2ccco2)c2ccccc2n1 | 26.4 | 3.2 | 14.5 | 2.3 | 4.8 | 29.6
O=C(CCCCCNC(=O)c1ccccc1)N=Nc1c(O)[nH]c2c(Br)cc(Br)cc12 | 13.0 | . | 5.0 | 59.4* | 16.0 | 8.8
NC(=S)N/N=C1\c2ccccc2-c2c(C(=O)O)cccc21 | -9.8 | 1.9 | 18.5 | 2.5 | 27.3 | 14.2
O=C1CN(C(=O)/C=C/c2ccc(Cl)cc2)c2ccccc2N1 | -1.1 | -10.3 | 39.1 | 0.5 | 13.5 | 17.8
O=C(CSc1nc(-c2ccc(Cl)cc2)[nH]c(=O)n1)Nc1cccc(Cl)c1 | 9.3 | 0.5 | 17.9 | 58.5* | 0.2 | 28.4
CC(C)(C)c1ccc(C(=O)NNC(=S)NC(=O)c2cccnc2)cc1 | 11.9 | -73.2 | -14.9 | 100.0* | 21.1 | -4.5
O=C(c1ccccc1)c1ccccc1N1C(=O)C=CC1=O | 10.9 | 106.7* | 9.6 | -3.5 | 36.0 | 14.6
O=C(NC(=S)NN1CCOCC1)c1cc(Br)ccc1Cl | 1.7 | 0.6 | -4.9 | . | 22.2 | 2.2
CCCCN1C(=O)C(=O)N(CC(=O)c2ccc3c(c2)OCO3)C1=O | -30.1 | 10.3 | -8.2 | -2.5 | -1.1 | 0.4
COc1ccc(NC(=O)c2ccc(Cl)cc2)c[n+]1[O-] | . | -19.7 | . | -1.0 | . | .
CN(/N=C/c1cc(Br)cc(Br)c1O)c1cccc(C(F)(F)F)n1 | 19.8 | -28.0 | 16.6 | 70.0* | 27.6 | 17.9
COc1ccc2c(c1)OC[C@H]1[C@H]2N2C(=O)c3cc(Cl)ccc3NC(=O)[C@@]2(C)[C@H]1c1ccccc1 | 33.1 | + | 37.8 | . | 5.5 | 21.4
O=C(N/N=C/c1cc([N+](=O)[O-])ccc1O)c1cccc(N2CCCC2=O)c1 | 7.1 | -24.6 | 26.6 | 55.4* | 10.1 | -3.2

Screening data as filed in PubChem BioAssay.
